# In PubChem BioAssay:
# Unmarked numbers belong to inactive results. Active and inactive are the calls of the source. Cut-off read from the data, not from the text of the source, unless noted: active = inhibition above about 28%; inactive = the rest.
# Experiments:
# [1] = biological target: Nuclear receptor coactivator 3 (Homo sapiens) (UniProt Q9Y6Q9); test: NCOA3 GAL4-fusion reporter inhibition – cell-based, luminescence, quadruplicate, confirmation (AID 588792;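 active = mean inhibition over 43.08%, the solvent-only control mean plus 3 SD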;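 note: 0% = DMSO treated cells and 100% = gossypol at 36 µM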); details: HEK293 GAL4-SRC3 luciferase reporter, at 3.6 µM, stronger effect = higher value
# Chain of Nuclear receptor coactivator 3 (Homo sapiens) (Q9Y6Q9 whole entry, looked up, the tested form may be a part): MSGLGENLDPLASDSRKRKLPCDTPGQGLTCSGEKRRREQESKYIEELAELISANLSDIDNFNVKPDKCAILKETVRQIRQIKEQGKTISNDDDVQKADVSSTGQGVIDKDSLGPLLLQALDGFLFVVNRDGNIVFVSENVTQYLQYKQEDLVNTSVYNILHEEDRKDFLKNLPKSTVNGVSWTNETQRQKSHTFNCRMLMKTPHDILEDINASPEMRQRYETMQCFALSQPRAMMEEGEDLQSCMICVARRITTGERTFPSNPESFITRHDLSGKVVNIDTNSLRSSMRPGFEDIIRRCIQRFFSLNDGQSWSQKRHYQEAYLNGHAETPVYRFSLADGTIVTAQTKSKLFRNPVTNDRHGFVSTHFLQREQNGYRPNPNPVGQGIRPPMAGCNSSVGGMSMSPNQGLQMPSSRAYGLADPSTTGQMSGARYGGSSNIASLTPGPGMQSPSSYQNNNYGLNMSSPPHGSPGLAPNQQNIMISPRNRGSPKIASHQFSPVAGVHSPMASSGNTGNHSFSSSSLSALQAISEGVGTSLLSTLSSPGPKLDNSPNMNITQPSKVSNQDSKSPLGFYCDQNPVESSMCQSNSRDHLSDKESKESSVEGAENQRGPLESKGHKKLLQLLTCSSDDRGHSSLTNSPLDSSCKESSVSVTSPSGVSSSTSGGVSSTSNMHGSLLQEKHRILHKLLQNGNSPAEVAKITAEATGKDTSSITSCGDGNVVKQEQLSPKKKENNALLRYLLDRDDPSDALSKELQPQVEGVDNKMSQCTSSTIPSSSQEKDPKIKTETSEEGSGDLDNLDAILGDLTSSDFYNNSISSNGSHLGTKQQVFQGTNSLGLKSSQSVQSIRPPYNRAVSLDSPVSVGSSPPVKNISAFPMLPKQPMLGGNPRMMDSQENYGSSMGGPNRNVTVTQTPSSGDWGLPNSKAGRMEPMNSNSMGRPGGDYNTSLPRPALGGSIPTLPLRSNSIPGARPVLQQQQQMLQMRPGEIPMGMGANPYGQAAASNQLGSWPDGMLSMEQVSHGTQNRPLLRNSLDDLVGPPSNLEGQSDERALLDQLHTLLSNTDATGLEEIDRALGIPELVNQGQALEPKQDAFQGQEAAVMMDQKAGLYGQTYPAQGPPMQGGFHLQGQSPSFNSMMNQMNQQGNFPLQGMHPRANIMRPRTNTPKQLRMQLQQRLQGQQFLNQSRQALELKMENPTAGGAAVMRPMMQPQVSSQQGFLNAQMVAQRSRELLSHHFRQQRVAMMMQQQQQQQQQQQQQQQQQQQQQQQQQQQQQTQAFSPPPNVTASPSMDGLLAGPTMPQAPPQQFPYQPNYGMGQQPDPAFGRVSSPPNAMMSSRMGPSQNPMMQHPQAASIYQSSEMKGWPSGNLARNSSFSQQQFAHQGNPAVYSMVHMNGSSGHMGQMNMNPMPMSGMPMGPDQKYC
# [2] = test system: transactivating tegument protein VP16 (Human herpesvirus 1), Gal4-VP16 luciferase reporter; test: repression of VP16-driven luciferase reporter – cell-based, luminescence, high throughput, counter-screen for SRC3 inhibitor project (AID 588794; in the data active = inhibition above about 30%); details: mammalian cells, at 3.6 µM, stronger effect = higher value
# [3] = biological target: Nuclear receptor coactivator 1 (Homo sapiens) (UniProt Q15788); test: NCOA1 GAL4-fusion reporter inhibition – cell-based, luminescence, quadruplicate, confirmation (AID 588820;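 active = mean inhibition above 46.68%, the untreated control wells mean plus 3 SD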;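 note: 0% = DMSO wells and 100% = gossypol 36 µM treated wells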); details: HEK293 GAL4-SRC1 luciferase reporter, at 3.6 µM, stronger effect = higher value
# Chain of Nuclear receptor coactivator 1 (Homo sapiens) (Q15788 whole entry, looked up, the tested form may be a part): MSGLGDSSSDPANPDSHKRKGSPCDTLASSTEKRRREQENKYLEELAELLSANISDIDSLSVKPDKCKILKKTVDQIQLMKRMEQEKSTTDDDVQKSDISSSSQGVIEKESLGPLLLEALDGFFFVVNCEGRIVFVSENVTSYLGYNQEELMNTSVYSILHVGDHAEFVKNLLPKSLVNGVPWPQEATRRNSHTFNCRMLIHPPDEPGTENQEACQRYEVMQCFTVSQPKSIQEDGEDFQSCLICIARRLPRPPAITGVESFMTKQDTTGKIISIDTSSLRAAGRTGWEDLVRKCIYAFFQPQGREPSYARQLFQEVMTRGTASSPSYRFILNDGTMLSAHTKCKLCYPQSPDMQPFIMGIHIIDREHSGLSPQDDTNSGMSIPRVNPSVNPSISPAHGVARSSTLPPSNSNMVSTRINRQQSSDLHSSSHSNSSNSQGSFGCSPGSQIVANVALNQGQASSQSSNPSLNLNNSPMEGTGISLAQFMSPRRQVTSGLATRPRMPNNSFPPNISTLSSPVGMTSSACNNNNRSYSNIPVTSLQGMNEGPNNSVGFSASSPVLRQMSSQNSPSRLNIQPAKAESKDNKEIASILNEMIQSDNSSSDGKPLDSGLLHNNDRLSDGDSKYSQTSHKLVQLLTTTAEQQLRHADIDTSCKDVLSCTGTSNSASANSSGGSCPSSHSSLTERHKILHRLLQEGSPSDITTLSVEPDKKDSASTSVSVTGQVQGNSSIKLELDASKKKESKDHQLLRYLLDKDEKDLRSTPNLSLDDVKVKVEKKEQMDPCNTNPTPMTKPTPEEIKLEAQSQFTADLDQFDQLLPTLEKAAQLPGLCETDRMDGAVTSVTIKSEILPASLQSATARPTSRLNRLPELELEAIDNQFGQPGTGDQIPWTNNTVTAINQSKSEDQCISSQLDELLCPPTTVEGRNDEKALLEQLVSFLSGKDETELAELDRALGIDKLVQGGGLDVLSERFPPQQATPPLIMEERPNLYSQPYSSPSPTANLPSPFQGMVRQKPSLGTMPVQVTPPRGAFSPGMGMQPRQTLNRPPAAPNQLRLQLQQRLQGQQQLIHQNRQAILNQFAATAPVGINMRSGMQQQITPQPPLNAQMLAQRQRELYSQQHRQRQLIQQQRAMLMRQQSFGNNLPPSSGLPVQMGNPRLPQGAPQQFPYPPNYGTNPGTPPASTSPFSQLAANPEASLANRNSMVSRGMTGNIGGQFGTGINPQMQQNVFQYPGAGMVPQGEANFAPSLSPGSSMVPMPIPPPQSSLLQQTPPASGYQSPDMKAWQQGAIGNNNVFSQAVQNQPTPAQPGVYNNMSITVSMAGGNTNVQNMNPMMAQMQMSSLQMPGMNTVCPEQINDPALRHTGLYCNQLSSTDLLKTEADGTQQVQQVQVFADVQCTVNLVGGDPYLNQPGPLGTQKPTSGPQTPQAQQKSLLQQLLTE
# [4] = repression of VP16-driven luciferase reporter – cell-based, luminescence, high throughput, counter-screen for SRC1 inhibitor project (AID 588824; in the data active = inhibition above about 25%); details: cell-based VP16 transactivation luciferase luminescence; at 3.6 µM; stronger effect = higher value
# [5] = StAR promoter reporter inhibitors, counter-screen for LRH-1 inverse agonist project, cell-based, luminescence, high throughput (AID 651611); details: StAR promoter luciferase reporter counterscreen, at 3.6 µM, stronger effect = higher value
# [6] = biological target: Nuclear receptor subfamily 5 group A member 2 (Homo sapiens) (UniProt O00482); test: NR5A2 activity suppression in reporter cells – cell-based, luminescence, confirmation (AID 651613; in the data active = inhibition above about 42%;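 note: HEK293T cells co-transfected with LRH-1 and StAR promoter luciferase reporter; 0% = vehicle wells and 100% = parental cells lacking receptor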); details: cell-based LRH-1 luciferase reporter, inverse agonism; at 3.6 µM; stronger effect = higher value
# Chain of Nuclear receptor subfamily 5 group A member 2 (Homo sapiens) (O00482 whole entry, looked up): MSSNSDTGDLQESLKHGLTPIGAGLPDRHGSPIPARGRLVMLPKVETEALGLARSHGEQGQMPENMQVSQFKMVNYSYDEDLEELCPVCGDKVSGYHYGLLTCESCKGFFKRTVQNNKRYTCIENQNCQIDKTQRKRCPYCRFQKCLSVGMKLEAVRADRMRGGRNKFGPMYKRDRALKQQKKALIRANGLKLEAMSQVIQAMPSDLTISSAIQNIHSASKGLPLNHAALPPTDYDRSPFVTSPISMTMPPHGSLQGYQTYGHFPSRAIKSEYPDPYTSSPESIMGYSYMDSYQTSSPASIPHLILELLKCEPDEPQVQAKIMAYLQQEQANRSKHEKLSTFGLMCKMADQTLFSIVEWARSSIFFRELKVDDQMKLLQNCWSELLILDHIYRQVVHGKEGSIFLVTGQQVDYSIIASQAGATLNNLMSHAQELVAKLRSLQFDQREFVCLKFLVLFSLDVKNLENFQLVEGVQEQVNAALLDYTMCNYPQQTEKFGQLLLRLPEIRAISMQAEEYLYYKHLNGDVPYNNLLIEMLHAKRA
# [7] = biological target: Steroidogenic factor 1 (Homo sapiens) (UniProt Q13285); test: inverse agonism at SF1 nuclear receptor – cell-based, luminescence, high throughput, counter-screen for LRH-1 inverse agonist project (AID 651614; in the data active = inhibition above about 44%;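 note: cells cotransfected with StAR promoter reporter and SF1 expression vector; 0% = vehicle on cells with receptor and 100% = vehicle on cells lacking receptor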); details: cell-based SF1 luciferase reporter, at 3.6 µM, stronger effect = higher value
# [8] = compounds suppressing VP16-driven luciferase signal – cell-based, luminescence, high throughput, counter-screen for LRH-1 inverse agonist project (AID 651615; in the data active = inhibition above about 33%); details: Gal4-VP16 luciferase reporter cells, at 3.6 µM, stronger effect = higher value
# [9] = test system: transactivating tegument protein VP16 (Human herpesvirus 1); test: compounds suppressing VP16-driven luciferase signal – cell-based, luminescence, single concentration, counter-screen for SRC2 inhibitor project (AID 652007; in the data active = inhibition above about 36%); details: cell-based VP16 transactivation luciferase reporter, at 8.9 µM, stronger effect = higher value
# [10] = biological target: Nuclear receptor coactivator 2 (Homo sapiens) (UniProt Q15596); test: inhibition of GAL4-SRC2 driven luciferase expression – cell-based, luminescence, HEK293, triplicate, confirmation (AID 652008;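 active = mean inhibition above 46.5%, the solvent-only control mean plus 3 SD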;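 note: 0% = DMSO-treated cells and 100% = Gossypol at 36 µM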); details: HEK293 GAL4-SRC2 luciferase reporter, at 8.9 µM, stronger effect = higher value
# Chain of Nuclear receptor coactivator 2 (Homo sapiens) (Q15596 whole entry, looked up, the tested form may be a part): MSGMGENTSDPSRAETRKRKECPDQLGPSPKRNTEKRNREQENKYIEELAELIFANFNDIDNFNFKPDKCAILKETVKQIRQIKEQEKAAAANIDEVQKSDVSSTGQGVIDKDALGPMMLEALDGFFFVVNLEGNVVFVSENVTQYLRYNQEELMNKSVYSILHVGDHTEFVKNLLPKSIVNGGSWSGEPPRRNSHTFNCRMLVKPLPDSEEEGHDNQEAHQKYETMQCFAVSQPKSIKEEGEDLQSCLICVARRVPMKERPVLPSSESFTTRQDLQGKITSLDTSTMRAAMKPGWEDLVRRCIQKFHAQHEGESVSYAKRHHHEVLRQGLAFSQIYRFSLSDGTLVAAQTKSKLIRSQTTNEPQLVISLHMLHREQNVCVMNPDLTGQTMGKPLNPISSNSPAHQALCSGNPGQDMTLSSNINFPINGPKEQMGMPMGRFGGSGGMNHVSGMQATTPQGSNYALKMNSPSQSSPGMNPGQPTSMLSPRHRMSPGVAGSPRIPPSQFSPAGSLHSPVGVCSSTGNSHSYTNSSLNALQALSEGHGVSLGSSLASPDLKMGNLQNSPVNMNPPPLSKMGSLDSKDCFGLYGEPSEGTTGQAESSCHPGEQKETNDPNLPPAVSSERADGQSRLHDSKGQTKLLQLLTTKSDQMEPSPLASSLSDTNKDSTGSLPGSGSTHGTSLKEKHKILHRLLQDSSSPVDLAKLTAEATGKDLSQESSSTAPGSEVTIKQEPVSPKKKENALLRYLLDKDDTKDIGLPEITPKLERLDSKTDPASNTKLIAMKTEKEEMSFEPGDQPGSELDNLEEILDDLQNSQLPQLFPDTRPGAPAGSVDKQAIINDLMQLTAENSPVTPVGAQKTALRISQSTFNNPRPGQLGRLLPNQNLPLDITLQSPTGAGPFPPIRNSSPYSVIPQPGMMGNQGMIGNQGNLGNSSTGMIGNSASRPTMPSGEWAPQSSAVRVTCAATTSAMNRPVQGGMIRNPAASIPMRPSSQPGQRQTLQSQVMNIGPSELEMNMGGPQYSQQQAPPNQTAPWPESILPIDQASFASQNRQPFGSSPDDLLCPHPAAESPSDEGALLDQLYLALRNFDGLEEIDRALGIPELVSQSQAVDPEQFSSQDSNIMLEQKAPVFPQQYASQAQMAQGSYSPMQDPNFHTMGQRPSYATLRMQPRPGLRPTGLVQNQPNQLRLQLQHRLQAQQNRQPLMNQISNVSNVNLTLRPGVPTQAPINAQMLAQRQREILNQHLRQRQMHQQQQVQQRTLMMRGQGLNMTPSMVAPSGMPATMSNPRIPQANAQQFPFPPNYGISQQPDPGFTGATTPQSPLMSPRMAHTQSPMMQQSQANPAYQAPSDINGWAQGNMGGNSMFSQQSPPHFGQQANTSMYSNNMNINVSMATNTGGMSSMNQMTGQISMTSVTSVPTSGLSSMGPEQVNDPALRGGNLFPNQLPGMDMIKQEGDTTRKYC
SMILES,inhibition [1],inhibition [2],inhibition [3],inhibition [4],inhibition [5],inhibition [6],inhibition [7],inhibition [8],inhibition [9],inhibition [10]
O=C(N/N=C/c1ccc(O)cc1O)c1ccc(CN2C(=O)c3cccc4cccc2c34)cc1,67.2% (active),77.8% (active),78.5% (active),76.2% (active),84.8% (active),101% (active),89.2% (active),82.6% (active),-14.6%,18.8%
C=C1C(=O)[C@]23C[C@H]1CCC2[C@@]1(C)C(C[C@@H]3O)[C@](C)(C(=O)OC)CC[C@@H]1O (stereo not given in full),40%,24.9%,-14.1%,37.1% (active),43.8% (active),41.3% (active),42.4%,49.4% (active),34.8%,49.3% (active)
C=C1C(=O)OC2CC1C(OC(C)=O)CC(C)=CCCC(C)=CCCC2(C)O (stereo not given),0.28%,39.9% (active),23.6%,34.9% (active),39.1% (active),25.2%,25%,56% (active),26.4%,38.7%
CC(C)CCCCCCCCCCCCC(=O)NCC(=O)NC1C(C)OC(Nc2ncnc3nc[nH]c23)C(O)C1O (stereo not given),98.9% (active),98.8% (active),96.6% (active),98.8% (active),94.7% (active),111% (active),97.7% (active),95.8% (active),76.9% (active),72.2% (active)
O=C(NCc1cccnc1)/C(=C/c1ccc(-c2ccc(Cl)cc2)o1)S(=O)(=O)c1ccccc1,76.5% (active),62.8% (active),48.1% (active),47% (active),47.5% (active),79.5% (active),78.1% (active),77.2% (active),70.2% (active),50.4% (active)
